# High-throughput results deposited in PubChem BioAssay by National Center for Advancing Translational Sciences (NCATS).
# The list is not random: actives were taken first. Their share in the collection is about 1.4%.
# Vif-APOBEC3G blk: inhibitors of Vif-APOBEC3G interaction; Q9HC16; HeLa A3G-eYFP + Vif (tagged APOBEC3G with the HIV-1 protein that degrades it), YFP fluorescence, overnight; Potency, µM (doses to about 46.1 µM), without a hit: top-dose activity, negative = active, usual class: inhibitors; 0.076% of 410,000 active; also: potency is read from the fitted curve at half-maximal effect; % is scaled to controls: 0 for no effect and ±100 for the full control effect; nearly all actives have a fitted effect of over 60% in size
# Target sequence (Q9HC16 whole entry, looked up): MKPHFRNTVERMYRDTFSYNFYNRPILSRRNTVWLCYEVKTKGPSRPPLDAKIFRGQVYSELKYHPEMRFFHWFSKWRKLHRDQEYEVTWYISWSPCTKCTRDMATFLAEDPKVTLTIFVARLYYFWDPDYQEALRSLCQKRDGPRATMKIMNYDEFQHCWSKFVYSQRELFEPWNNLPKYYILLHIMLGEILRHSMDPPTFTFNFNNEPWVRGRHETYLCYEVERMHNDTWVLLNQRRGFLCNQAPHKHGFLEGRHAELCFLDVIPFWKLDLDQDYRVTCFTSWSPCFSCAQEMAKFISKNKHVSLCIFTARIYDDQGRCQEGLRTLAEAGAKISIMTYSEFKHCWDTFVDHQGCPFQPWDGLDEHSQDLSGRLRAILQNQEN
#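 Read-out is eYFP fluorescence (Ex 488/Em 500-530) from Vif-expressing HeLa A3G-eYFP cells; more signal means A3G escaped Vif-mediated degradation. Cells plated overnight, compound pinned in, incubated overnight at 37 deg C.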
# ASM inhibitor: blocks human secretory acid sphingomyelinase | AID 504937 | P17405 | Potency, µM (top dose mostly 57.5 µM), inactives show at the highest dose activity change, negative = inhibition, most hits filed as inhibitors | 0.006% of 340,000 active | placental ASM, HMU-PC fluorogenic substrate, 60 min; also: potency is read from the fitted curve at half-maximal effect
#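 Fluorescence read-out (Ex 386 nm, Em 447 nm) after stopping the reaction at pH 10. Enzyme: ASM from human placenta; substrate HMU-PC0, 9 uM final; 60 min, 37 °C. Compound preincubation 10 min, ambient temperature.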
# Vif-APOBEC3F blk: blocks the Vif interaction with APOBEC3F; 0.2% of 390,000 active; Potency, µM (doses to about 46.1 µM), inactives show at the top dose activity, negative = active; HeLa A3F-eYFP + Vif (tagged APOBEC3F with the HIV-1 protein that degrades it), YFP fluorescence increase; AID 602313; also: potency is read from the fitted curve at half-maximal effect; % of control where 0% means no effect; nearly all actives have a fitted effect of over 65% in size
#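 Fluorescence increase (Ex 488/Em 500-530) after overnight compound treatment at 37 deg C flags inhibition of Vif-driven A3F-eYFP loss in stable HeLa A3F-eYFP/Vif cells seeded overnight beforehand.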
# pAkt inh: inhibitors of Akt phosphorylation | AID 651550 | 0.32% of 360,000 active | Neuro2A IGF-stimulated pAkt S473 HTRF, 20 min; stronger effect = lower value | activity change, % for hits at 50 µM; in the data active = activity change below about -80%; inconclusive = mostly about -51% to -80%; also: % is scaled to controls: 0 for no effect and ±100 for the full control effect
#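 Neuro2A cells in DMEM with 0.5% FBS, overnight at 37 deg C, given compound at single 50 µM final, then IGF (6 nM final) for 20 min at 37 deg C. Lysed; phospho-Akt Ser473 by HTRF after 24 h, 665/615 ratio.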
# ALOX12 inh: ALOX12 (human) lipoxygenase inhibition. P18054. purified 12hLO, xylenol orange hydroperoxide absorbance. Potency, µM (top dose mostly 108 µM), for inactives: top-dose activity change, negative = inhibition, hits mostly inhibitors. 1.1% of 580,000 active; also: potency is read from the fitted curve at half-maximal effect; % is scaled to controls: 0 for no effect and ±100 for the full control effect
#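 Hydroperoxide product was detected by ferrous iron/xylenol orange as the 573 to 405 nm absorbance ratio. Arachidonic acid at 40 uM (final) was turned over for 30 min at room temperature by 150 nM human 12hLO, pH 7.0 Hepes buffer, after 15 min compound preincubation.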
# TSG101-PTAP inh: blocks PTAP/TSG101 interaction to inhibit HIV-1 budding. AID 493005. Fluorescence polarization, FITC-PTAP peptide / Tsg101 binding. 340,000 tested, under 10 active. Potency, µM (titrated, usually from 115 µM), without a hit: at the top dose activity change, negative = inhibition, usual class: inhibitors; active = well fitted inhibition curve with a large enough effect in the main read-out, with a control signal flat, not every such curve was filed as active; inconclusive = small, poorly fitted or top-dose-only effect, or effect the other way, or a change in a side signal; inactive = no such curve, though single readings can be large or run the other way; also: potency is read from the fitted curve at half-maximal effect; % of control where 0% means no effect
# Target sequence (Q99816 whole entry, looked up): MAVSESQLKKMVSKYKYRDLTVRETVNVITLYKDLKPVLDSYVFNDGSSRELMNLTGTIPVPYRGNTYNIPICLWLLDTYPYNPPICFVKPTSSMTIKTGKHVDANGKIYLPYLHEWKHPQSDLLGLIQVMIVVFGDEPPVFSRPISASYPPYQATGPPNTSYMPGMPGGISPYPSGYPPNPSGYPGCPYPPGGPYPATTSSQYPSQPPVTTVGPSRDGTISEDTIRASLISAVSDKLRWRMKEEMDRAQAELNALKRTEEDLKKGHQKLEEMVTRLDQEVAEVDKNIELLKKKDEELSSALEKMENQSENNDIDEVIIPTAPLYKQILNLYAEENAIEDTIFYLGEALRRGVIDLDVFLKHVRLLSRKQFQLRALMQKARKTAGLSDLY
#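 FP read-out: FITC-PTAP peptide, 50 nM final, binding Tsg101 binding domain, 10 uM final; 20 min, r.t.; 10 mM HEPES pH 7.5, 0.15 M NaCl, 0.01% Tween 20, 3 mM EDTA, 0.1 mM TCEP.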
# Numbers without * were called inactive; i = inactive; u = inconclusive; x = no result shown; ! = repeats disagree; [ ] = dose if it differs, or a comment. Unless noted, calls follow the shape of the dose curve; as a rule, active = well fitted curve in the direction sought with a large enough effect; inconclusive = small, poorly fitted or top-dose-only effect, or another doubt; inactive = no such curve, though single readings can be large; an effect the other way counts as inactive or inconclusive.
SMILES,Vif-APOBEC3G blk,ASM inhibitor,Vif-APOBEC3F blk,pAkt inh,ALOX12 inh,TSG101-PTAP inh
COc1ccc(-c2[nH]nc3c2C(c2ccc4c(c2)OCO4)CC(=O)O3)cc1 (stereo unspecified),x,x,x,x,44.7µM*,x
CCCCCNC(=O)C(c1ccccc1F)n1c(=O)c(-c2ccco2)nc2ccccc21 (stereo unspecified),x,x,x,i,20µM*,x
CC(=O)c1sc(-c2ccc(Br)cc2)nc1C,x,x,x,x,10.2%,x
O=C(/C=C/c1ccc([N+](=O)[O-])cc1)/C=C/c1ccco1,x,x,x,x,17.8µM*,x
CCOC(=O)C1=C(C)NC(=O)NC1C1CC=CCC1 (stereo unspecified),0.6%,0.0%,u,i,-14.1%,-0.6%
O=C1CC(c2cccc(Cl)c2)Cc2nc(N3CCN(c4ccccc4)CC3)ncc21 (stereo unspecified),-0.2%,-3.1%,-0.6%,-96.6%*,132.4%,-1.2%
Cc1cc2c(c(=O)n1CCN(C)C)C(c1ccncc1)C(C#N)=C(N)O2 (stereo unspecified),-0.1%,5.5%,3.4%,i,-8.4%,0.3%
Cc1cc(C(=O)N2CCCC3(CCNCC3)CC2)c2cnn(C(C)C)c2n1,x,x,x,x,20µM*,x
Cc1ccc(C(CCN(Cc2ccccc2)C(=O)c2ccco2)c2ccco2)cc1 (stereo unspecified),6.3%,-12.1%,1.3%,i,u,11.4%
Cc1cc(C)n(C(=O)c2cn(C)nc2S(=O)(=O)N2CCN(c3ccccc3Cl)CC2)n1,x,x,x,x,-3.2%,x
CCOc1ccc(NC(=S)Nc2ccc3nsnc3c2)cc1,-5.0%,-1.7%,4.0%,i,u,-4.5%
COc1ccc(NC(=O)N[C@@H](CCSC)C(=O)O)cc1,x,x,x,x,-15.7%,x
CCCCOc1ccc(NC(=O)COc2ccc(C)c(C)c2)c2cccnc12,x,x,x,x,-13.8%,x
CCCn1nc(C(=O)Nc2nnc(Cc3ccccc3)s2)c2ccccc2c1=O,x,x,x,x,0.8%,x
COc1cccc(C(=O)Nc2c(NC3CCCC3)c3ccccc3oc2=O)c1,x,x,x,x,-1.5%,x
Cc1ccc(/C=C/C(=O)Nc2ccc([N+](=O)[O-])cc2)o1,2.6%,-0.7%,-6.7%,i,6.31µM*,-10.4%
S=c1nc(-c2ccccc2)n(-c2ccccc2)[nH]1,0.9%,4.7%,8.7%,i,44.7µM*,-2.6%
COc1ccc(-c2ccc(CN3C(C)C(=O)N(Cc4cn(Cc5ccco5)nn4)CCS3(=O)=O)cc2)cc1 (stereo unspecified),1.7%,x,2.3%,i,u,x
CCCn1c(N)c(-c2csc(NC)n2)c(=O)n(C)c1=O,x,x,x,x,7.94µM*,x
Cc1nc(NC(=O)CSc2nccn2C)sc1C(=O)N(C)C,0.5%,-1.3%,7.1%,i,17.8µM*,-0.7%
CCN1/C(=C/c2cccc[n+]2C)Sc2ccc(OC)cc21,u,-3.2%,25.1µM*,i,28.8%,-6.1%
COc1cc(CNCc2cccc3ccccc23)cc(OC)c1,1.4%,-1.8%,-1.8%,i,0.708µM*,-0.9%
O=C(/C=C/c1cccc(O)c1)c1ccc(F)cc1,x,x,x,x,44.7µM*,x
COc1ccc(CN[C@H]2CS(=O)(=O)C[C@@H]2S(=O)(=O)c2ccc(F)cc2)cc1OC,x,x,x,x,-5.6%,x
O=C(O)C(c1c[nH]c2ccccc12)N1CCN(C/C=C/c2ccccc2)CC1 (stereo unspecified),x,x,x,x,4.1%,x
SMILES,Vif-APOBEC3G blk,ASM inhibitor,Vif-APOBEC3F blk,pAkt inh,ALOX12 inh,TSG101-PTAP inh
CCCC(=O)Nc1ccc(C(=O)Nc2ccc3c(c2)nc(CCn2ccnc2C)n3C)cc1,x,x,x,x,8.8%,x
O=C(NCc1ccccc1)C(c1ccccc1)n1c(=O)c(-c2ccco2)nc2ccccc21 (stereo unspecified),x,x,x,i,u,x
CCOC(=O)C1CCCN(Cc2nc(N)nc(Nc3ccccc3)n2)C1 (stereo unspecified),1.0%,5.0%,-0.6%,-96.0%*,3.4%,-4.8%
Cc1cc(C)c2nc(N3C(=O)C(O)=C(C(=O)c4ccco4)C3c3cccc(O)c3)sc2c1 (stereo unspecified),u,-0.7%,-9.1%,i,25.1µM*,-8.6%
CCCOC(=O)c1ccc(Nc2nc3ccccc3nc2NS(=O)(=O)c2cccc(C)c2)cc1,x,x,x,x,-54.7%,x
O=C(Nc1ccc(C2(C(=O)NCc3ccccn3)CCCCC2)cc1)C1CC1,x,x,x,x,43.0%,x
CC(C)COc1ccc(C(=O)N/C(=C\c2cccc([N+](=O)[O-])c2)C(=O)O)cc1,0.0%,0.8%,-1.7%,i,-5.3%,-3.6%
CC1C/C(=N\NC(=S)NCc2ccccc2)CC(C)(C)C1 (stereo unspecified),-5.4%,-0.1%,-2.9%,i,u,-2.7%
CN(Cc1ccsc1)C(=O)CSc1nnc(COc2ccccc2Cl)n1C,x,x,x,x,10.3%,x
COC1=C/C(=C/c2c(N)n3c(nc2=O)sc2cc(S(C)(=O)=O)ccc23)C=CC1=O,u,-7.6%,u,i,-9.1%,40.0%
COc1ccccc1NC(=O)COc1cc(O)c2c(=O)cc(-c3ccccc3)oc2c1,x,x,x,x,-1.6%,x
COc1ccc(Cl)cc1NC(=O)/C(C#N)=C/c1coc2ccc(C)cc2c1=O,x,x,x,x,-16.8%,x
CCc1nc2ccccc2n1CC(O)c1ccc(F)cc1 (stereo unspecified),x,x,x,x,-27.4%,x
N#C/C(=C\c1ccccc1)c1nc2ccccc2[nH]1,x,x,x,x,24.7%,x
Clc1ccc(-c2cnc([C@@H]3COCCN3Cc3cnc[nH]3)[nH]2)cc1,x,x,x,x,40.2%[176 µM],x
CN1CCC(N2CCN(C3CN(Cc4cn(Cc5cccc(C(F)(F)F)c5)nn4)S(=O)(=O)C3)CC2)CC1 (stereo unspecified),x,x,x,i,5.62µM*,x
Cc1cccc(NC(=S)NCC2(C)CCCC3(C)c4ccc(C(C)C)cc4CCC23)c1 (stereo unspecified),x,x,x,x,15.8µM*,x
CCn1c(CSc2nc3ccccc3s2)n[nH]c1=S,0.0%,2.4%,-2.7%,i,31.6µM*,-2.5%
CCCCN(CCCC)S(=O)(=O)c1ccc(C(=O)Nc2sc3c(c2C(N)=O)CCN(CC)C3)cc1,u,x,28.2µM*,x,-17.2%,x
CNCc1cccn1C,x,x,x,x,0.517µM*,x
COc1ccccc1NC(=O)c1oc2ccccc2c1NC(=O)c1cc(OC)c(OC)c(OC)c1,u,96.8%,-4.7%,-93.5%*,16.0%,-1.7%
COc1ccccc1OCCSc1nnnn1C1CCCCC1,-0.5%,-1.0%,2.6%,x,11.4%,-1.3%
c1ccc2c(c1)ncn2Cc1nnc2sc(-c3ccncc3)nn12,-0.1%,-1.5%,-16.4%,i,0.0%,-7.3%
Cc1onc(C(=O)N2CCCCCCNC(=O)[C@@H]3CCCC[C@@H]32)c1Cn1cccn1,x,x,x,x,23.4%,x
